Measurements published in PubChem BioAssay AID2625 (National Center for Advancing Translational Sciences (NCATS), 2010).
Results filed as inconclusive are left out. Calls of active or inactive are those of the source. The call rests on the fitted dose curve; in most records, active means well fitted curve in the direction sought with a large enough effect; inconclusive means small, poorly fitted or top-dose-only effect, or effect the other way, or another doubt; inactive means no such curve, though single readings can be large or run the other way.

Biological target: Pyruvate kinase PKLR (Homo sapiens) (UniProt P30613)
Assay: Secondary LDH Assay for Activators of Human Liver Pyruvate Kinase: for Probe SAR;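 further: 0% = uninhibited enzyme rate and 100% = full activation by fructose bisphosphate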
Conditions: purified hPK-L, LDH-coupled NADH fluorescence kinetic; series mostly up to 58.2 µM; activity change, positive = activation: at the top concentration
How it was run: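 Kinetic LDH-coupled read-out: NADH fluorescence loss followed every 30 s for 3–6 min gave initial rates. Reaction: 10 nM human liver PK, 0.1 mM PEP, 4 mM ADP, 0.2 mM NADH, 50 mM Tris-Cl pH 8.0; activation normalised to fructose-bis-phosphate.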

Pyruvate kinase PKLR (Homo sapiens), sequence (P30613 whole entry, looked up): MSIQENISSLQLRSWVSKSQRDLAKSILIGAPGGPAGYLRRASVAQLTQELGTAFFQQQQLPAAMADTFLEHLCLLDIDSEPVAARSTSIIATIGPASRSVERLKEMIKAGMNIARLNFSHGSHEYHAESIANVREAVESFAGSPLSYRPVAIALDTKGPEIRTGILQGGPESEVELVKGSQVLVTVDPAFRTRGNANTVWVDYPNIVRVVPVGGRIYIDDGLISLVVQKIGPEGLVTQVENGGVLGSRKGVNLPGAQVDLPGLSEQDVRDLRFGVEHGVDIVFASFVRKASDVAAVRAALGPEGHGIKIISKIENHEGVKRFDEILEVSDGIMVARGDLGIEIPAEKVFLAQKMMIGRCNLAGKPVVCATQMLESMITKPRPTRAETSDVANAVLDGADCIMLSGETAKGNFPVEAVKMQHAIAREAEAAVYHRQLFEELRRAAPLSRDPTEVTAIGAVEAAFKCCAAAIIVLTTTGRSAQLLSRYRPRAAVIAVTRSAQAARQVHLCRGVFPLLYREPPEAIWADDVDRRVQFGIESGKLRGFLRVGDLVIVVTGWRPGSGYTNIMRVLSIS

Activity change, positive = activation, inactive:
CNc1cccc(S(=O)(=O)N2CCN(S(=O)(=O)c3ccc4c(c3)OCCO4)CC2)c1 -9.66%
Cc1c(Cl)cccc1NS(=O)(=O)c1cc2c(cc1Cl)CCC(=O)N2 18.1%
O=C1CCc2cc(S(=O)(=O)Nc3ccncc3)ccc2N1 13.1%
O=C1CCc2cc(S(=O)(=O)Nc3cccnc3)ccc2N1 -14.8%
Cc1ccc(NS(=O)(=O)c2ccc3ccccc3c2)cc1C 20.6%
O=C1c2ccccc2C(=O)N1c1cccc(O)c1 -12.5%
Cc1ccc(NS(=O)(=O)c2cc3c(cc2F)NC(=O)CC3)cc1C 10.1%
Cc1ccc(NS(=O)(=O)c2cc3c(cc2C)NC(=O)CO3)cc1C 10.9%
COc1cccc(N2C(=O)c3ccccc3C2=O)n1 -2.51%
Cc1ccc(NS(=O)(=O)c2ccc3c(c2)CCN(C(=O)C(F)(F)F)C3)cc1C -14.6%
O=C1CCc2cc(S(=O)(=O)Nc3ccccn3)ccc2N1 -13.7%
O=C1CCc2cc(S(=O)(=O)Nc3ccc4c(c3)OCCO4)ccc2N1 2.49%
O=C1c2ccccc2C(=O)N1c1ncccc1O -7.2%
COc1cccc(OC2=NS(=O)(=O)c3ccccc32)c1 9.2%
Cc1ccc2nc(-c3cccs3)c(Nc3ccccc3)n2c1 -18.5%
Cc1cc(C)n2c(Nc3ccccc3)c(-c3ccc(C)o3)nc2n1 -7.21%
Cc1ccc(NS(=O)(=O)c2ccc(Cl)cc2)cc1C -12.4%
Cc1cccc(NS(=O)(=O)c2ccc3c(c2)CCC(=O)N3)c1 14.6%
O=C1CCc2cc(S(=O)(=O)Nc3cccc(B(O)O)c3)ccc2N1 -15.6%
CCCCN1C(=O)c2ccccc2C1=O -3.18%
Cc1ccn2c(NC3CCCCC3)c(-c3ccc(C)o3)nc2c1 -7.6%
Cc1ccc(NS(=O)(=O)c2ccc3c(c2)CCC(=O)N3)cc1 10.1%
Cc1ccc(NS(=O)(=O)c2cc3c(cc2-c2cn[nH]c2)NC(=O)CO3)cc1C 8.73%
Cc1ccccc1NS(=O)(=O)c1ccc2c(c1)CCC(=O)N2 7.53%
